“And” between values parts separate entries of the source, which are not always exact repeats. Equal entries are not always repeated. Some compounds were tested as several samples or in several runs, with calls that do not always agree. The source made the active and inactive calls. The calls were made as follows: active = hit-call score of the fitted dose curve at least 0.9, where 1 is the maximum; inactive = score below 0.9.

Sequence of Paired box protein Pax-6 (Homo sapiens) (P26367 whole entry, looked up): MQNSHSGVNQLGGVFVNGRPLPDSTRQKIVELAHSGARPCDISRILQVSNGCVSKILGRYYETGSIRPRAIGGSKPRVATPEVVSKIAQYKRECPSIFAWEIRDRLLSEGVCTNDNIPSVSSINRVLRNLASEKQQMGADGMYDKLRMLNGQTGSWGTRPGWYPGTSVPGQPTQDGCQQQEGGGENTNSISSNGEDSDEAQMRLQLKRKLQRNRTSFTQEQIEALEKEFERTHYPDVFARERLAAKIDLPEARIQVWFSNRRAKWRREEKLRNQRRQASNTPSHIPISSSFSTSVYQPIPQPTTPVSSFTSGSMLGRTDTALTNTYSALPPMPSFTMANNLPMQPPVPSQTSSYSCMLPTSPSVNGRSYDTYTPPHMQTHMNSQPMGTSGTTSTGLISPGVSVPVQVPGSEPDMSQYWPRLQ

This assay deals with Paired box protein Pax-6 (Homo sapiens) (UniProt P26367). Kind of assay: ATG_Pax6_CIS: Attagene CIS-FACTORIAL HepG2 Assay for human Paired Box 6 (PAX6) (AID 2282956). The note with it: HepG2 CIS-FACTORIAL PAX6 reporter transcription, RNA readout; actives raise or lower the signal. As to the method:
ATG_CIS is a cell-based, multiplexed-readout assay that uses HepG2, a human liver cell line, with measurements taken at 24 hours after chemical dosing in a 24-well plate.ATG_Pax6_CIS is one of 52 assay component(s) measured or calculated from the ATG_CIS assay. It is designed to make measurements of mRNA induction, a form of inducible reporter, as detected with fluorescence intensity signals by Reverse transcription polymerase chain reaction (RT-PCR) and Capillary electrophoresis technology.Data from the assay component ATG_Pax6_CIS was analyzed into 1 assay endpoint. This assay endpoint, ATG_Pax6_CIS, was analyzed with bidirectional fitting relative to DMSO as the negative control and baseline of activity. Using a type of inducible reporter, measures of mRNA for gain or loss-of-signal activity can be used to understand the reporter gene at the transcription factor-level as they relate to the gene PAX6. Furthermore, this assay endpoint can be referred to as a primary readout, because this assay has produced multiple assay endpoints where this one serves a reporter gene function. To generalize the intended target to other relatable targets, this assay endpoint is annotated to the dna binding intended target family, where the subfamily is paired box protein.
Human liver HepG2 cells are transiently transfected with multiple reporter transcription units (MRTUs) in 6-well plates using FuGene 6 reagent (Roche; 3 ml FuGene/1 mg DNA). The MRTU constructs are regulated by a cis-regulating element (promoter). […] A major difference between the CIS and TRANS system is that in CIS activities of endogenous TFs are measured, whereas the TRANS assay evaluates changes in activities of exogenous, chimeric NR-Gal4 proteins. […] At the end of 24 hour incubation, total RNA was isolated using TriZol reagent (Invitrogen). The isolated RNA is then reverse-transcribed using oligo(dT) primer and Mo-MLV reverse transcriptase (Invitrogen) with DNAse I (Ambion) treatment for 30 min. The one-tenth of the produced cDNA was amplified by PCR using Taq DNA polymerase (Invitrogen) and two reporter sequence-specific primers. The PCR products were fluorescently labeled by primer extension with 6-arboxyfluorescein (6-FAM) 5'-labeled reporter sequence-specific primer (2 min at 95 C, 20 s at 68 C and 10 min at 72 C) and these products were digested with 5U of HpaI (New England Biolabs) for 2h at 37 C. The fragments were purified using Qiaquick PCR columns (Qiagen), analyzed on an ABI 3130xL genetic analyzer (Applied Biosystems) with peak positions identified by using a set of X-rhodamine (ROX)-labeled MapMarker1000 molecular weight standards (BioVentures). The raw capillary electrophoresis data was processed using Attagraph software (Attagene).
In the case of `O=S(=O)(O)c1ccc(N=Nc2c(O)ccc3cc(S(=O)(=O)O)ccc23)cc1`, the compound was called inactive.

With `CNC(C)=O`, the result was inactive.

On to `Cn1cc[nH]c1=S`, for which the call was inactive.

Take `O=C(O)CO`: the call was inactive.

In the case of `CCCCC(CC)C(=O)OCCOCCOCCOC(=O)C(CC)CCCC` (stereo unspecified), the compound was called inactive.

Take `COc1cc2c(c(OC)c1OC)-c1ccc(OC)c(=O)cc1[C@@H](NC(C)=O)CC2`: the result was inactive.

With `CC(C)C(=O)Nc1ccc([N+](=O)[O-])c(C(F)(F)F)c1`, the compound was called inactive.

As for `CC1(C)C(=O)N(Cl)C(=O)N1Cl`, the outcome was inactive.

On to `c1ccc(C(O[C@@H]2CCCN(CCc3ccc4c(c3)OCO4)C2)c2ccccc2)cc1`, for which the concentration at half-maximal activity (AC50) was 44.3 µM (active).

On to `O=C1CN(N=Cc2ccc([N+](=O)[O-])o2)C(=O)N1`, for which the compound was called inactive.

Take `O=S(=O)(O)CCC(F)(F)C(F)(F)C(F)(F)C(F)(F)C(F)(F)C(F)(F)F`: the result was inactive.

On to `O=C(N[C@H](CO)[C@H](O)c1ccc([N+](=O)[O-])cc1)C(Cl)Cl`, for which the compound was called inactive.

For `NC(=O)N1c2ccccc2C=Cc2ccccc21`, the result was inactive.

Consider `Cc1nccn1-c1ccc(Sc2cccc(C3(C(N)=O)CCOCC3)c2)cc1`, for which the compound was classed as inactive.

As for `C[C@@H](Oc1ccc(CNC(=O)c2cccnc2Oc2ccc3c(c2)OCO3)c(F)c1)C(=O)O`, the outcome was inactive.

As for `O=C(O)c1cccc(C[C@@H]2COc3ccc(OCc4nc5cc(F)ccc5s4)cc3[C@@H]2O)c1`, the AC50 is 135 µM (active).

As for `O=C(O)c1ccc2c(c1)nc(C(=O)NC1CCN(C3CC3)CC1)n2Cc1cc(-c2ccc(Cl)s2)on1`, the result was inactive.

With `OCCOCCOCCO`, the result was inactive.

With `CCc1ccc(O)c(C(C)(C)C)c1`, the compound was called inactive.

As for `NC(N)=O`, the outcome was inactive.

Regarding `S=P(N1CC1)(N1CC1)N1CC1`, the result was inactive.

With `OCc1ccccc1`, the compound was classed as inactive.

Regarding `CCCCCCOC(=O)CC(CC(=O)OCCCCCC)(OC(=O)CCC)C(=O)OCCCCCC`, the call was inactive.

Regarding `OC(Cn1cncn1)(Cn1cncn1)c1ccc(F)cc1F`, the compound was called inactive.

On to `C=CN1CCCC1=O`, for which the compound was classed as inactive.

For the compound `FC(F)(F)C(F)(F)C(F)(F)C(F)(F)C(F)(F)C(F)(F)I`, the call was inactive.

For `OCC(CO)(CO)CO`, the compound was called inactive.

Consider `COCc1nnc(-c2ccc[n+]([O-])c2)n1-c1c(Cl)c(Cl)cc2[nH]c(=O)c(=O)[nH]c12`, for which the compound was classed as inactive.

For the compound `CC(C)c1nnc2ccc(-c3ocnc3-c3cc(F)ccc3F)cn12`, the compound was classed as inactive.

Turning to `O=C(NO)C1(NS(=O)(=O)c2ccc(Oc3ccc(F)cc3)cc2)CCOCC1`, the compound was classed as inactive.

Take `OC[C@H]1O[C@@](CO)(O[C@H]2O[C@H](CO)[C@@H](O)[C@H](O)[C@H]2O)[C@@H](O)[C@@H]1O`: the compound was called inactive.

For `CCCCCOC(C)=O`, the result was inactive.

Take `CCCOc1ccc(S(=O)(=O)N2CCN(CC)CC2)cc1-c1nc2c(CC)n(Cc3ccccn3)nc2c(=O)[nH]1`: the concentration at half-maximal activity (AC50) is 40.2 µM (active).

For the compound `OC(CCl)CCl`, the outcome was inactive.

For `c1ccc2c(c1)-c1cccc3c1c-2cc1ccccc13`, the compound was classed as inactive.

As to `CC(C)CC(C)O` (stereo unspecified), the compound was called inactive.

With `CCn1nc(C)c2c1C(=O)NCC(c1ccc(O)cc1)=N2`, the result was inactive.

Turning to `CC(=O)c1ccccc1`, the call was inactive.

As to `Cc1nc(-c2ccccn2)ncc1C(=O)Nn1cc(C)c2cc(F)ccc21`, the outcome was inactive.

`OCc1c[nH]c2ccccc12`: the outcome was inactive; the AC50 was 6.46 µM (active) and 23.1 µM (active) and 38.2 µM (active).

For the origin of these results see PubChem BioAssay (EPA / NIEHS).
